Data published in PubChem BioAssay (Tox21).
Results filed as inconclusive are left out. Unmarked numbers belong to inactive results. The call rests on the fitted dose curve; in most records, active means well fitted cell-killing curve with a large enough effect in the repeat runs; inconclusive means weak or mixed curves, or effect the other way; inactive means flat fitted curve, though single readings scatter.

assay: qHTS assay to identify small molecule agonists of the constitutive androstane receptor (CAR) signaling pathway - cell viability counter screen (AID 1224836); conditions: HepG2-CYP2B6-hCAR viability, CellTiter-Fluor, 23 h, PK11195 added to every well; series mostly up to 92.4 µM; viability change, negative = cytotoxic: at the top concentration; further: nearly all actives have a fitted effect of over 45% in size
Source text: U.S. Tox21 Program National Center for Advancing Translational Sciences [NCATS] NIH Chemical Genomics Center [NCGC] U.S. Environmental Protection Agency [EPA] National Institutes of Environmental Health Sciences [NIEHS] National Toxicology Program [NTP] U.S. Food and Drug Administration [FDA] Tox21 Assay Overview: The constitutive androstane receptor (CAR) is a nuclear receptor which regulates multiple drug metabolizing enzymes (DMEs) and transporters. Activating CAR will generally increase the transcription and subsequent translation of CYP2B6 and CYP3A4. These two DMEs represent about 50% of the drug metabolizing potential in the body. […] Recently, there have also been studies performed indicating CARs role in energy metabolism and cancer therapy. Therefore, inducing CARs activity could have a potential effect on diabetes and cancer. Identifying environmental toxins and compounds which modulate CAR, through the use of the Tox21 10K compound collection, will be an important step in determining the toxicity and potential therapeutic effects these factors will have on the human body. To differentiate true CAR agonists from cytotoxic substances, the assay is multiplexed with a cell viability assay.
Tox21 Assay Protocol Summary: A double-stable (hCAR and CYP2B6-2.2kb) transfected cell line, derived from human hepatoma (HepG2) cells, was utilized for the duration of the quantitative high-throughput screens. The HepG2-CYP2B6-hCAR cells were dispensed at 2500 cells/4 uL/well in 1536-well white solid bottom plates using a Multidrop Combi. After the assay plates were incubated at 37 C/5% CO2 for 4 hrs, 23 nL of compounds at 15 concentrations (from 5-48 columns) or positive control (from 1 to 4 columns) were transferred to the assay plates using a Pintool station. One uL of PK11195 (final concentration = 0.75 uM) was added, using a Flying Reagent Dispenser, inside each well. After a 23 hr incubation period at 37 C/5% CO2, 1 uL of CellTiter-Fluor reagent was added into each well of the assay plates using a Flying Reagent Dispenser. The fluorescence intensity in the plates was then measured using a ViewLux plate reader.
On the % scale 0 is the no-effect control and ±100 the full control effect.

Compound	viability change, negative = cytotoxic
O=C1c2ccccc2C(=O)c2ccccc21	5.88% [at 19 µM]
c1ccc(N2CCNCC2)cc1	-1.81% [at 42.5 µM]
COc1cc(C[C@@H](C)N)c(OC)cc1C	-0.694%
CC1(C)COP(Oc2ccccc2)OC1	-0.682%
COC(=O)C1=CCCN(C)C1	2.29% [at 42.5 µM]
C=CC1CC=CCC1 (stereo not given)	4.19%
O=C1OC(CCN2CCCCC2)OC1(c1ccccc1)c1ccccc1 (stereo not given)	1.28% [at 42.5 µM]
C[N+](C)=CCl	1.33%
CCCCCCBr	-10.5%
N#Cc1c(Cl)cccc1Cl	0.808%
ClCCOCOCCCl	-4.8%
CCN(CC)c1nc(C)cc(OP(=S)(OC)OC)n1	0.53%
O=[N+]([O-])c1ccc(CBr)cc1	5.35%
O=C1OC(=O)C2C1C1(Cl)C(Cl)=C(Cl)C2(Cl)C1(Cl)Cl (stereo not given)	4.26%
ClC(Br)Br	0.0196%
CS(=O)(=O)c1cc(C(F)(F)F)ccc1C(=O)c1cnoc1C1CC1	-0.522%
CCCCc1ccc(O)cc1	-8.14%
COc1ncc(F)c2nc(S(=O)(=O)Nc3c(F)cccc3F)nn12	1.22% [at 42.5 µM]
COc1cc(OC)nc(NC(=O)NS(=O)(=O)c2ncccc2C(=O)N(C)C)n1	6%
CCNc1nc(NC(C)C)nc(OC)n1	1.63%

Compound	viability change, negative = cytotoxic
N#CC(O)c1ccccc1 (stereo not given)	5.31%
COC(=O)c1c(C(F)F)nc(C(F)(F)F)c(C2=NCCS2)c1CC(C)C	2.18%
C[C@@H]1CN(C2CCC(C#N)(c3ccc(F)cc3)CC2)CC[C@]1(C(=O)O)c1ccccc1 (stereo not given in full)	5.13% [at 42.5 µM]
OC(Cn1cncn1)(c1ccc(F)cc1)c1ccccc1F (stereo not given)	-4.74%
CC(=O)C(Cl)Cl	-0.641%
CC1(C)C(=O)NC(=O)NC1=O	5.91%
CC(C(O)c1ccccc1)N(C)C/C=C/c1ccccc1 (stereo not given)	-2.1% [at 42.5 µM]
CC(N)=S	0.166%
O=C1CN=C(c2ccccc2)c2cc([N+](=O)[O-])ccc2N1	6.72% [at 42.5 µM]
Cc1coc2c1CCC(C)C2 (stereo not given)	0.317%
O=C(NCO)NCO	0.622%
O=NN1CCN(N=O)CC1	13.5%
BrCCCCCCBr	3.18%
CCS(=O)(=O)C(C)(C)S(=O)(=O)CC	9.9% [at 42.5 µM]
O=C(O)c1ccc2[nH]cc(CCCCN3CC=C(c4ccccc4)CC3)c2c1	0.718% [at 42.5 µM]
CCCCc1c(C)nc(NCC)[nH]c1=O	-4.93%
CC(C(=O)c1ccccc1)N(C)C (stereo not given)	0.607% [at 42.5 µM]
NC(=S)C(N)=S	10.4%
CCN(Cc1ccc(Cl)nc1)/C(=C/[N+](=O)[O-])NC	-1.64% [at 42.5 µM]
CCOP(=S)(OCC)SCSP(=S)(OCC)OCC	5.12%
